Compound activity deposited in PubChem BioAssay by several laboratories.
Compounds with a hit are over-represented: about 3.1% of the library has one in this group of screens.
Anthrax LF prot – anthrax lethal factor protease inhibition; actives 0.12% (n = 360,000); inhibition, % at 10 µM; P15917; multiplex microsphere protease cleavage assay, LF; also: plate controls were buffer without enzyme for full effect and enzyme alone for no effect
BoNT A protease – BoNT A light chain protease inhibition | inhibition, % at 10 µM | actives 0.17% (n = 360,000) | AID 588499 | multiplex microsphere protease substrate cleavage, flow cytometry; also: plate controls were buffer without enzyme for full effect and enzyme alone for no effect
Bead autofluor – compound fluorescence in toxin protease inhibitor counterscreen; compound autofluorescence counterscreen, microsphere flow cytometry; active compounds read high; fluorescence intensity (test concentration not listed); actives 3.1% (n = 360,000); in the data active = fluorescence intensity above about 16000; inconclusive = no clear call, values can overlap the other calls
SSB-PriA inh – K. pneumoniae PriA-SSBct interaction inhibition. actives 0.6% (n = 430,000). AID 1272365. AlphaScreen SSBct-PriA binding, biotinylated peptide. inhibition, % at 33 µM; in the data active = inhibition mostly above about 37%, no sharp cut-off; inactive = mostly below about 20%;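 also: plate controls were negative control peptide for no effect and reference peptide for full effect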
BoNT F protease – BoNT F light chain protease inhibition | Multiplex microsphere protease cleavage assay, flow cytometry | inhibition, % at 10 µM | actives 0.22% (n = 360,000) | AID 588497; in the data active = inhibition above about 35%, passing the limit was not always enough; inconclusive = no clear call, values can overlap the other calls; also: plate controls were buffer without enzyme for full effect and enzyme alone for no effect
Active calls of the source: *. Rule as the data show it, unless noted: active = inhibition above about 30%; inconclusive = no clear call, values can overlap the other calls; inactive = below that.

`O=C(Cc1ccccc1F)Nc1cc(-n2ccc3ccccc32)ncn1` gave SSB-PriA inh -21.
CCCCOc1ccc(-c2n[nH]c(=S)n2Cc2ccccc2)cc1 was read as Anthrax LF prot -11, BoNT A protease 2, Bead autofluor 3674, SSB-PriA inh -15 and BoNT F protease 34*.
For CCOc1ccc2ccccc2c1C(=O)Nc1ccc2c(c1)CN(C(=O)c1ccco1)CC2 the results were SSB-PriA inh 5.
Nc1nc(C2CC(=O)OC23CCCCC3)cs1 (stereo unspecified) was read as Anthrax LF prot -1, BoNT A protease 0, Bead autofluor 3585, SSB-PriA inh -14 and BoNT F protease 14.
`CCOc1ccc(C(O)=C2C(=O)C(=O)N(CCOCCO)C2c2ccccc2OC)cc1` (stereo unspecified) gave SSB-PriA inh -4.
O=[N+]([O-])c1cc(/C=N/O)ccc1SCc1ccccc1 was read as Anthrax LF prot -6, BoNT A protease inconclusive, Bead autofluor 22700* and BoNT F protease -5.
Screening COc1cccc(NC(=O)CSc2cccc3cccnc23)c1 returned SSB-PriA inh 21.
Screening COc1ccc(/C=N/Nc2nc3ccccc3nc2-c2ccccc2)c(OC)c1 returned SSB-PriA inh 40.
Screening Cc1ccc(C(=O)NC(Cc2c[nH]c3ccccc23)C(=O)O)cc1 (stereo unspecified) returned Anthrax LF prot -2, BoNT A protease inconclusive, Bead autofluor 20051*, SSB-PriA inh -1 and BoNT F protease 0.
`c1ccc(-c2nnc(-c3ccccn3)nc2-c2ccccc2)cc1` gave SSB-PriA inh 54.
`COC(=O)c1cc(S(=O)(=O)N2CCC(C)CC2)ccc1F` gave Anthrax LF prot -1, BoNT A protease 2, Bead autofluor 22718*, SSB-PriA inh -35 and BoNT F protease 2.
`CN1CCN(C(=O)c2ccc3c(=O)n(Cc4ccc(Cl)cc4)c(=S)[nH]c3c2)CC1` gave Anthrax LF prot -2, BoNT A protease -1, Bead autofluor 20632*, SSB-PriA inh 12 and BoNT F protease -2.
For COC(=O)c1ccc(OC(=O)C2CC(=O)N(c3cccc(C)c3)C2)cc1 (stereo unspecified) the results were Anthrax LF prot -3, BoNT A protease inconclusive, Bead autofluor 16757*, SSB-PriA inh -21 and BoNT F protease -3.
COC(=O)c1cnn(C(=O)c2cc(OC)ccc2Br)c1N was read as Anthrax LF prot -2, BoNT A protease 1, Bead autofluor 23297*, SSB-PriA inh -15 and BoNT F protease -2.
For Cc1cc(C)n(-c2nc(SCCN(C)C)c3c4c(sc3n2)CCCC4)n1 the results were Anthrax LF prot -2, BoNT A protease -7, Bead autofluor 17751*, SSB-PriA inh 23 and BoNT F protease -9.
Screening O=C(N1CCCCC1)N1CCN(C(c2ccccc2)c2ccccc2)CC1 returned Anthrax LF prot 0, BoNT A protease 0, Bead autofluor 2160, SSB-PriA inh 0 and BoNT F protease -6.
`O=C(NCC1CCS(=O)(=O)C1)c1csc(-c2ccccc2)n1` (stereo unspecified) gave SSB-PriA inh -10.
For CCOC(=O)N1CCC(NC(=O)c2cc(S(=O)(=O)N3CCOCC3)ccc2F)CC1 the results were Anthrax LF prot 1, BoNT A protease -1, Bead autofluor 20906*, SSB-PriA inh -11 and BoNT F protease 0.
Screening O=C(NCCCN1CCCC1=O)c1cccc(NS(=O)(=O)c2ccccc2)c1 returned Anthrax LF prot -5, BoNT A protease -2, Bead autofluor 5816, SSB-PriA inh -5 and BoNT F protease -6.
`Cc1cc(C(=O)COc2cccc(-n3cnnn3)c2)c(C)n1-c1ccccc1` gave Anthrax LF prot -3, BoNT A protease 0, Bead autofluor 16603*, SSB-PriA inh 5 and BoNT F protease -2.
For COCCCn1c(NS(=O)(=O)c2ccc(C)cc2)c(S(=O)(=O)c2ccc(C)cc2)c2nc3ccccc3nc21 the results were SSB-PriA inh 59*.
Screening CC(=O)N1CCN(c2ccccc2NC(=O)COc2ccc(Br)cc2)CC1 returned Anthrax LF prot -4, BoNT A protease -1, Bead autofluor 23694*, SSB-PriA inh -10 and BoNT F protease -6.
